# “And” between values parts separate entries of the source, which are not always exact repeats. Equal entries are not always repeated. About 10 (0.005%) of roughly 220,000 compounds were called active. Rule as the data show it: active = maximum fold increase above about 1.5; inconclusive = no clear call, values can overlap the other calls; inactive = below that; tested in PC3 cells. The list is a sample of the results.
# Test: compounds boosting herpes simplex virus growth – fold increase, host cell viability (AID 1956)
# Conditions: HSV replication augmentation in cells; fold increase: measured here: primary screen fold increase 10 uM, at 10 µM, stronger effect = higher value; maximum fold increase: at 0.098 µM, stronger effect = higher value; viability: measured here: host cell viability series, at 25 µM, stronger effect = lower value
Compound,fold increase,outcome
CC(=O)NC(=S)Nc1ccc(NC(=O)c2cccnc2)cc1,0.97,inactive
COc1ccc(/C=N/n2nnnc2N)cc1OC,0.91,inactive
Cc1ccc(/C=N/NC(=S)NC2CCCCC2)o1,0.99,inactive
O=C(O)C1CCN(C(=O)c2cc(F)cc3c2OCOC3)CC1,1.05,inactive
C[C@H]1CC[C@]2(O[C@@H](CCO)C[C@@H](O)[C@@H]2O)O1,0.79,inactive
O=C(O)CCCCCCCCCC[n+]1ccccc1,0.88,inactive
COc1ccc2c(c1)CCNC2Cc1ccc(OC)c(O)c1 (stereo not given),0.84,inactive
O=C1c2ccccc2S(=O)(=O)c2cc(N3CCN(c4ccccn4)CC3)ccc21,0.92,inactive
CCOC(=O)c1ccc(NC(=O)c2c(N)n(C)c(=O)[nH]c2=O)cc1,0.86,inactive
COC(=O)c1cc(NC(=O)c2cc(C(C)(C)C)nn2Cc2cccc(C)c2)ccc1N1CCOCC1,0.93,inactive
COc1ccc(-c2csc(NC3OC(=O)c4ccccc43)n2)cc1 (stereo not given),0.65,inactive
O=C(O)Cc1csc(-c2cccc(Oc3ccccc3)c2)n1,1.01 and 0.89,inactive
Cc1ccc(CNC(=O)c2ccc3c(c2)S(=O)(=O)c2ccccc2C3=O)cc1,0.82,inactive
O=C(Cc1ccccc1)Nc1c(Cl)ccc2nsnc12,1.01,inactive
COc1ccc(Cl)cc1CSc1ncn[nH]1,0.97,inactive
Cc1c(NC(=O)C(=O)N/N=C/c2cccs2)c(=O)n(-c2ccccc2)n1C,0.92,inactive
O=C(NC1CC1)C1=C[C@H](c2coc3ccccc3c2=O)C[C@H](OCCCCO)O1,0.73,inactive
CC(C)Cc1ccc(C(C)C(=N)N)cc1 (stereo not given),0.92,inactive
CC(C)(C)n1nc(Cc2cccc3ccccc23)c(C#N)c1N,0.79,inactive
Oc1ccc(-c2nnc(Nc3ccccc3)c3ccccc23)cc1,0.8,inactive
CC1(C)CC(N2CCN(C(c3ccccc3)c3ccccc3)CC2)=CC(=[N+]2CCCCC2)C1,0.65,inactive
C#CCOCCOCCOCCNc1nc(N2CCN(C(=O)C([C@@H](C)CC)n3cc(C(N)COC(=O)C(F)(F)F)nn3)CC2)nc(N2CCN(C(=O)[C@H](Cc3ccc(O)cc3)n3cc(C(N)[C@H](C)CC)nn3)CC2)n1 (stereo not given in full),0.87,inactive
C#CCNC(=O)[C@H](Cc1ccc(C(=O)c2ccccc2)cc1)NC(=O)OC(C)(C)C,0.7,inactive
COc1ccccc1-n1cn[nH]c1=S,0.88,inactive
O=C(O)CCn1c(O)c(C=C2N=c3ccccc3=N2)sc1=S,1.18,inactive

# Source: PubChem BioAssay AID1956 (SRMLSC, 2009)
